# Data from ChEMBL document CHEMBL1857833, “Screening and optimization of specific chemical series against human African Trypanosomiasis (HAT)”.
# Among all 4,400 compounds or so, about 390 (8.9%) showed an effect of 50% or more. The list comes from a sample in which strong results are over-represented; it also holds similar structures and randomly drawn compounds.
# Tested on: Trypanosoma brucei
# Experiment: DNDI: Inhibition of Human African Trypanosomiasis, SBRI 427, in vitro at 2 ug.mL-1
# Assay type: functional
row,SMILES,% inhibition [%]
1,CCOc1ccccc1Oc1ncccc1/C(=N/O)N1CCC=N1,13
2,c1ccc2c(-c3nc(CNCCCN4CCOCC4)co3)cccc2c1,30
3,Cc1ccccc1-c1nc(CNCCC2=CCCCC2)co1,10
4,CC1CC(N/C(=N\O)c2ccc(Oc3c(F)c(F)cc(F)c3F)nc2)CC(C)(C)C1 (stereo not given),22
5,CCCCN(CCCC)CCCNCc1coc(-c2ccc(F)cc2)n1,1
6,CC(C)COc1ncccc1/C(=N/O)NC1CCC(C)CC1 (stereo not given),83
7,COc1cccc(-c2nc(CN3CCCCC3)co2)c1,12
8,CC1CC(N/C(=N\O)c2cccnc2Oc2c(F)cccc2F)CC(C)(C)C1 (stereo not given),98
9,CC1CCCCN1CCCNCc1coc(-c2ccco2)n1 (stereo not given),23
10,CCOc1ccccc1CN/C(=N\O)c1cccnc1OCc1ccccc1F,55
11,CCCCN(CC#N)Cc1coc(-c2ccc(C)cc2)n1,7
12,Clc1ccccc1-c1nc(CN2CC=CCC2)co1,14
13,FC(F)(F)c1ccc(-c2nc(Cn3ccnc3)co2)cc1,-3
14,COc1ccc(Oc2ncccc2/C(=N/O)NC2CCc3ccccc32)cc1 (stereo not given),97
15,CC(NCc1coc(-c2cccc3ccccc23)n1)c1ccccc1 (stereo not given),26
16,Cc1ccc2cccc(Oc3cc(/C(=N/O)NCc4cccs4)ccn3)c2n1,6
17,COc1ccc(Oc2ncccc2/C(=N/O)NCc2ccccn2)cc1,2
18,O/N=C(\NCc1ccccn1)c1cccnc1Oc1ccc(F)cc1Cl,20
19,NCCc1cn(Cc2coc(-c3cccs3)n2)c2ccccc12,-15
20,Cc1nccn1/C(=N\O)c1ccnc(Oc2ccc(Cl)cc2)c1,5
21,CCOc1ccc(-c2nc(CNCc3ccc(C(F)(F)F)cc3)co2)cc1,-13
22,COc1ccc(-c2nc(CN(Cc3ccccn3)Cc3ccccn3)co2)cc1,46
23,COc1cccc(Oc2ccc(/C(=N/O)N3CCSC3)cn2)c1,6
24,Clc1ccccc1-c1nc(CNCCN2CCOCC2)co1,2
25,N/C(=N\O)c1cccnc1OCc1ccccc1,9
26,O/N=C(\NCC1CC1)c1cccnc1Oc1ccc2ccccc2c1,99
27,CC1CCC(N/C(=N\O)c2ccc(Oc3ccc(-n4ccnc4)cc3)nc2)CC1 (stereo not given),21

row,SMILES,% inhibition [%]
1,C=CCN1CCN(/C(=N\O)c2cccnc2OCC(F)(F)F)CC1,7
2,CCOc1ccc(-c2nc(Cn3nc(N)cc3C)co2)cc1,99
3,COc1ccc(NCc2coc(-c3cccc(OC)c3)n2)cc1,8
4,CC1CCCCN1CCCNCc1coc(-c2ccccc2Br)n1 (stereo not given),20
5,CCC(C)(C)N/C(=N\O)c1ccc(C)nc1Oc1cc(Cl)ccc1Cl,63
6,CN(Cc1coc(-c2ccc(C(F)(F)F)cc2)n1)Cc1ccco1,18
7,CCc1ccc(Oc2ccc(/C(N)=N/O)cn2)cc1,20
8,CSc1ccc(Oc2nc(C)ccc2/C(=N/O)NC2CCC2)cc1,3
9,COc1cccc(OC)c1CNCc1coc(-c2ccc(Br)cc2)n1,7
10,CCC(CC)N/C(=N\O)c1ccc(Oc2ccc3ccccc3c2)nc1,32
11,Cc1ccc(/C(=N/O)NC2CC(C)CC(C)(C)C2)c(Oc2ccc(F)c(F)c2)n1 (stereo not given),11
12,COc1ccc(NCc2coc(-c3ccc(F)cc3)n2)cc1,-3
13,COCCN/C(=N\O)c1cccnc1Oc1c(F)cccc1F,65
14,COc1ccc(Oc2nc(C)ccc2/C(=N/O)NC2CCC(C)CC2)cc1 (stereo not given),47
15,CCOc1ccccc1-c1nc(CN2CCN(c3cccc(C)c3)C(C)C2)co1 (stereo not given),-6
16,Fc1ccc(-c2nc(CNCCN3CCCCC3)co2)cc1,-17
17,Cc1ccc(Oc2nc(C)ccc2/C(=N/O)N2CCCCC2)c(C)c1,0
18,Brc1ccccc1-c1nc(CNC[C@@H]2CCCO2)co1,-9
19,O=[N+]([O-])c1ccc(N2CCN(Cc3coc(-c4cccc(F)c4)n3)CC2)cc1,-6
20,Cc1ccc(/C(=N/O)NC2CC(C)CC(C)(C)C2)c(OCC(C)C)n1 (stereo not given),97
21,CCOc1ccc(Oc2cc(/C(=N/O)NCc3ccc(C)o3)ccn2)cc1,24
22,CCOc1ccc(-c2nc(CN(C)C3CCCCC3)co2)cc1,5
23,CC(NCc1coc(-c2ccc(O)cc2)n1)C1CCCCC1 (stereo not given),0
24,COCC(C)N/C(=N\O)c1ccnc(Oc2ccc(Cl)cc2)c1 (stereo not given),99
25,Cc1ccc(-c2nc(CNCc3ccccc3)co2)cc1,-10
26,C=CCN(Cc1coc(-c2ccc(C)cc2)n1)C1CCCC1,16
27,Cc1cc(Oc2ccc(/C(=N/O)N(C)Cc3cccnc3)cn2)cc(C(C)C)c1,12

row,SMILES,% inhibition [%]
1,Cc1ncn(Cc2coc(-c3ccc(Br)cc3)n2)c1C=O,10
2,O/N=C(\NCc1ccccc1)c1cccnc1Oc1ccc(F)cc1Cl,94
3,COc1ccccc1CN/C(=N\O)c1ccc(C)nc1Oc1ccc(C)cc1C,40
4,CCOc1ccccc1-c1nc(CN2CCN(C(=O)C3CCCO3)CC2)co1 (stereo not given),8
5,CC(CNCc1coc(-c2cccc3ccccc23)n1)c1ccccc1 (stereo not given),8
6,COc1ccc(Oc2cc(/C(=N/O)NCC(C)C)ccn2)cc1,93
7,O/N=C(\NCC1CCCO1)c1ccc(Oc2ccc(Cl)cc2)nc1 (stereo not given),47
8,CN(Cc1coc(-c2ccccc2Cl)n1)C1CCN(Cc2ccccc2)C1 (stereo not given),-15
9,COC[C@H]1CCCN1Cc1coc(-c2cccc(F)c2)n1,0
10,CCN(CCC#N)Cc1coc(-c2ccc(C(F)(F)F)cc2)n1,-3
11,Clc1ccc(-c2nc(CNCCN3CCCC3)co2)c(Cl)c1,-4
12,O/N=C(/c1cccnc1OCc1cccc(F)c1)N1CCN(c2ccccc2)CC1,-1
13,O/N=C(/c1cccnc1Oc1ccc(F)cc1Cl)N1CCCc2ccccc21,100
14,CC1CCCC(NCc2coc(-c3cccc(F)c3)n2)C1C (stereo not given),10
15,CCC(C)(C)N/C(=N\O)c1ccc(C)nc1Oc1cccc(C)c1,19
16,CCOc1ccccc1-c1nc(CNC(CC)COC)co1 (stereo not given),5
17,CC1CCN(/C(=N\O)c2ccc(Oc3ccc(Cl)cc3)nc2)CC1,26
18,CC1CCC(C)N1/C(=N\O)c1ccc(Oc2ccc3ccccc3c2)nc1 (stereo not given),99
19,CCOc1ccc(Oc2cc(/C(N)=N/O)ccn2)cc1,7
20,COc1cccc(-c2nc(CN3CCN(c4ccccc4OC)CC3)co2)c1,-9
21,Cc1ccc(-c2nc(CN3CCN(c4cc(C)nc5ccccc45)CC3)co2)cc1,12
22,Brc1ccccc1-c1nc(CNCc2ccccc2)co1,11
23,O/N=C(\NCC1CC1)c1cccnc1OCc1ccccc1,99
24,COCCN(/C(=N\O)c1ccc(Oc2ccc3oc4ccccc4c3c2)nc1)C(C)C,7
25,CCOc1ccccc1-c1nc(CNCc2cc(OC)c(OC)c(OC)c2)co1,8
26,Cc1nccn1/C(=N\O)c1ccnc(Oc2cccc3cnccc23)c1,14
27,CCCC(CCC)NCc1coc(-c2ccccc2Br)n1,-3

row,SMILES,% inhibition [%]
1,c1ccc2c(CNCc3coc(-c4cccc5ccccc45)n3)cccc2c1,14
2,CCCCN(C)Cc1coc(-c2cccs2)n1,15
3,Cc1ccc(-c2nc(CN3CCC(N4CCCCC4)CC3)co2)cc1,3
4,Cc1nccn1/C(=N\O)c1cccnc1OCC(C)C,-13
5,COc1ccc(CN/C(=N\O)c2ccc(Oc3cccc4c3CCCC4)nc2)cc1,32
6,COc1ccc(Oc2nc(C)ccc2/C(=N/O)NC2CC2)cc1,4
7,CN(/C(=N\O)c1cccnc1OCc1cccc(F)c1)C1CCCCC1,-3
8,CC1CC(C)CN(/C(=N\O)c2ccnc(Oc3ccc(F)c(Cl)c3)c2)C1 (stereo not given),16
9,CCc1ccc(Oc2ccc(/C(=N/O)NCC3CC3)cn2)cc1,99
10,CCN(/C(=N\O)c1ccc(C)nc1Oc1cccc(C(C)C)c1)C(C)C,-4
11,COc1ccc(Oc2cc(/C(=N/O)NCc3cc(F)cc(F)c3)ccn2)cc1,5
12,FC(F)(F)c1cccc(CNCc2coc(-c3ccc(Cl)cc3Cl)n2)c1,-2
13,CCc1ccc(Oc2ncccc2/C(=N/O)NCc2ccccc2C)cc1,99
14,COc1ccc(Oc2nc(C)ccc2/C(=N/O)N2CCCc3ccccc32)cc1,11
15,CCCC(C)NCc1coc(-c2ccc(F)cc2)n1 (stereo not given),-16
16,COc1ccc(-c2nc(CN3CCN(c4cccc(C(F)(F)F)c4)CC3)co2)cc1,-13
17,Cc1ccc(-c2nc(CNC(C)(C)CC(C)(C)C)co2)cc1,19
18,CC(C)c1ccc(N/C(=N\O)c2ccnc(Oc3ccc(F)c(Cl)c3)c2)cc1,0
19,Cc1ccccc1-c1nc(CNCC(C)(C)CN(C)C)co1,-8
20,Cc1cc(C)cc(CN/C(=N\O)c2cccnc2Oc2ccc3ccccc3c2)c1,70
21,Cc1cccc(Oc2nc(C)ccc2/C(=N/O)N2Cc3ccccc3C2)c1,3
22,COCCN(/C(=N\O)c1ccc(C)nc1OCc1ccccc1F)C(C)C,18
23,c1ccc(-c2cn(Cc3coc(-c4cccc5ccccc45)n3)cn2)cc1,-1
24,CCN(CC)CCN(CC)Cc1coc(-c2cccs2)n1,1
